# Hits are enriched below; roughly 3.8% of the tested compounds scored in any of these assays.
# ADAM10 inh = human ADAM10 inhibitors, primary screen, biochemical, QFRET, HTS | AID 720582, 2013 | inhibition, % at 7 µM | Disintegrin and metalloproteinase domain-containing protein 10 (Homo sapiens), O14672 | recombinant ADAM10, EDANS/DABCYL FRET peptide cleavage, 3 h | 370,000 compounds, 0.62% hits;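 active = inhibition above a per-campaign cutoff equal to the mean of compounds falling between control-based bounds plus 3 SD, cut at about 20% in these data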;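 note: 0% = DMSO wells while the 100% control is not disclosed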
# FGF22 binding-1 = binders of human FGF22 protein, primary screen, FGF22 synaptogenesis inhibitor project, biophysical, thermal shift, single point; 340,000 compounds, 1.5% hits; recombinant FGF22 thermal shift, SYPRO orange fluorescence; percent of sucrose octasulfate shift, DMSO zero; Fibroblast growth factor 22 (Homo sapiens), Q9HCT0; activity (Tm shift, normalised), % at 9.99 µM;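 active = mean Tm shift, scaled 0 neutral to 100 positive control, at about 1.3% or above, every replicate too, limit read from the data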
# Ecoli rRNA inh = reduced GFP signal of wild-type E. coli, primary screen, bacterial rRNA inhibitor project, GFP/RFP fluorescence, OD600, single point. 350,000 compounds, 1.6% hits. GFP signal change (wild-type ribosome), % (test concentration not listed). AID 720706, 2013. E. coli WT GFP vs humanized-ribosome RFP mutants, 24 h; stronger effect = lower value; DMSO median 0, no signal -100;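 active = significant combined selectivity score with lowered wild-type GFP, culture density cut under 30%, mutant RFP and density less affected; inactive = any of these conditions unmet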
# proKLK7 act = proKLK7 zymogen activators, primary screen, biochemical, fluorescence intensity. Kallikrein-7 (Homo sapiens), P49862. purified proKLK7, EDANS-DABCYL substrate fluorescence; 100% is mature enzyme control, 0% vehicle. activation, % at 7 µM. 370,000 compounds, 0.9% hits. AID 652039, 2013;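 active = activation above the mean of all tested compounds plus 3 SD, computed per campaign excluding outliers beyond control limits, cut at about 13% in these data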
# ADAM17 inh = ADAM17 inhibitors, primary screen, biochemical, QFRET | Disintegrin and metalloproteinase domain-containing protein 17 (Homo sapiens), P78536 | recombinant ADAM17, EDANS/DABCYL FRET peptide cleavage | inhibition, % at 6.95 µM | 370,000 compounds, 0.83% hits | AID 720648, 2013;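 active = inhibition above the mean of compounds lying between control limits plus 3 SD, set per campaign, cut at about 8.5% in these data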;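 note: 0% = DMSO-only wells as the low control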
# Target sequence (P78536 215-824 limits assumed): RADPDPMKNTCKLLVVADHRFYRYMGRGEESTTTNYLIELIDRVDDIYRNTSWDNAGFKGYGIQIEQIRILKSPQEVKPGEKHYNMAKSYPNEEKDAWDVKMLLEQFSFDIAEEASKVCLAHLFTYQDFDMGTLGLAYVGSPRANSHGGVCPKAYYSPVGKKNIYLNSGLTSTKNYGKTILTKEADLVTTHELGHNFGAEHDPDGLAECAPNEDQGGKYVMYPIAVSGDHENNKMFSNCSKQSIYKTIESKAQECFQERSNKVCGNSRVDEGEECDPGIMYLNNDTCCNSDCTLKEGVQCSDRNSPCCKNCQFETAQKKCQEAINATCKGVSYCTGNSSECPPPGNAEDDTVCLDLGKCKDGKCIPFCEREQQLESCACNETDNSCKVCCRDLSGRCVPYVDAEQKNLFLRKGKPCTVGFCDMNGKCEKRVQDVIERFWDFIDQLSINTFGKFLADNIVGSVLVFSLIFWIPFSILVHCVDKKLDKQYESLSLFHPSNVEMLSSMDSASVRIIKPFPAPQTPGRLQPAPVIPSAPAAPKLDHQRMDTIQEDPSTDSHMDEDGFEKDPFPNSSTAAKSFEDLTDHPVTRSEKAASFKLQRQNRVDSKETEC
# FGF22 binding-2 = binders of human FGF22 protein, dose response, FGF22 synaptogenesis inhibitor project, biophysical, thermal shift, cherry-pick retest; shares compounds with FGF22 binding-1; recombinant FGF22 thermal shift, SYPRO orange fluorescence; thermal shift activity, °C (ΔTm) at 38 µM; 1,000 compounds, 2% hits; AID 720646, 2013;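 active = fitted rise in melting shift crosses a set limit at or below the top valid dose tested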
# TSA no protein = compound-only thermal shift signal without protein, dose response, artefact control for FGF22 binder project, biochemical, cherry-picked samples, RT-PCR instrument. shares compounds with FGF22 binding-1. compound-only SYPRO orange thermal shift counter-screen, no protein. AC50, µM (highest dose often 38 µM). 1,000 compounds, 2% hits. AID 743019, 2013;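 active = rising signal whose fitted curve reaches the 0.54 level within the top valid dose, showing a melting point, actives reach about 13 µM in these data; inactive = the rest, including activity in the opposite direction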; note: value is where the raw curve crosses a fixed level and not half-maximal
# Starred values were filed as active, the others as inactive; i = inactive; x = no result given; [ ] = remark or other dose.
SMILES,ADAM10 inh,FGF22 binding-1,Ecoli rRNA inh,proKLK7 act,ADAM17 inh,FGF22 binding-2,TSA no protein
CC(C)C#Cc1ccc2c(c1)O[C@@H](CN(C)CC1CC1)[C@@H](C)CN([C@@H](C)CO)S2(=O)=O,x,0,0,x,x,x,x
O=C(Nc1cccc(S(=O)(=O)N2CCCCC2)c1)C1=NN(c2ccccc2)C(=O)CC1,-4,1.9*,-5,0,1,-0.096,i
CCCN(CCC)CC(C)(C)NS(=O)(=O)c1ccc(Cl)cc1,0,1.4*,2,-1,-8,-0.022,i
C[C@@H]1CN([C@@H](C)CO)C(=O)c2cc(C3=CCCCC3)cnc2O[C@H]1CN(C)C(=O)Nc1ccc(F)cc1,x,0,-7,x,x,x,x
CN1C(=O)c2cc(NC(=O)c3ccccc3Cl)ccc2OC[C@@H]2O[C@@H](CC(=O)NCC(F)(F)F)CC[C@H]21,x,36*,x,x,x,0.1,i
c1cc(-c2ccoc2)n2ccnc2c1,-206,0,x,-1,-44,x,x
COc1nsnc1NS(=O)(=O)c1ccc(NC(=S)NC(=O)c2cccnc2)cc1,-7,1.6*,-48,1,0,-0.021,i
CCOc1cc(-c2nc(C)c(C(C)=O)n2O)ccc1OCC(=O)Nc1ccc(F)cc1,7,2.7*,12,0,-2,-0.026,i
COc1ccc(S(=O)(=O)Nc2ccc3c(c2)C(=O)N([C@H](C)CO)C[C@@H](C)[C@H](CN(C)S(=O)(=O)c2ccc(Cl)cc2)OCCCC[C@H](C)O3)cc1,x,23*,0,x,x,x,x
O=C(CC1CC1)N1CC2(C1)[C@@H](c1ccccc1)[C@@H](CO)N2S(=O)(=O)Cc1ccccc1,x,1.3*,1,x,x,-0.11,i
CCOc1ccc(NS(=O)(=O)c2ccc(C(=O)NNC(=O)c3ccccc3O)cc2)cc1,0,1.4*,-40,0,2,0.018,i
O=C(c1cc2c(s1)-c1ccccc1OC2)N1CCN(c2ccccc2)CC1,-238,0,-11,-5,-62,x,x
Cc1cccc(S(=O)(=O)N2CCCCN3[C@@H](CO)[C@H](c4ccc(C#CC5CC5)cc4)[C@@H]3C2)c1,x,0,-52,x,x,x,x
O=C(NCc1ccc(Cl)cc1)c1n[nH]c([N+](=O)[O-])c1Cl,3,4.2*,-15*,0,3,0.34,i
COCC(=O)N1CCC2(CC1)CN(C(=O)NC1CCCC1)[C@H](CO)c1c2c2ccc(OC)cc2n1C,x,0,-2,x,x,x,x
O=[N+]([O-])c1ccc2nc(-c3ccccc3)[nH]c2c1,8,1.7*,15,0,-1,-0.04,i
O=C(Nc1ccc(Cl)c(S(=O)(=O)N2CCOCC2)c1)c1ccc2c(c1)OCO2,3,0,-23*,0,-1,x,x
O=C(Nc1nc(-c2ccccn2)cs1)c1cc(Cl)ccc1[N+](=O)[O-],-7,0,-50,1,-4,x,x
C[C@@H]1CN([C@@H](C)CO)S(=O)(=O)c2ccc(-c3cccc(C#N)c3)cc2O[C@@H]1CN(C)C(=O)Nc1cc(F)ccc1F,x,1.3*,0,x,x,x,i
O=[N+]([O-])c1ccc(Cl)c(S(=O)(=O)Nc2ccc(S(=O)(=O)N3CCOCC3)cc2)c1,-9,2.2*,-5,0,-3,0.15,i
CC(C)CC#Cc1cnc2c(c1)C(=O)N([C@@H](C)CO)C[C@H](C)[C@@H](CN(C)Cc1ccccn1)O2,x,1.6*,-1,x,x,0.1,i
CCc1ccc(OC(=O)c2cncc(Br)c2)cc1,-8,0,-7,0,-3,x,x
O=C(Nc1ccc(F)cc1)N[C@@H]1CC[C@H](CCn2cc(-c3ccccc3F)nn2)O[C@H]1CO,x,2.9*,-12,x,x,0.1,i
C[C@@H]1CN([C@@H](C)CO)C(=O)c2cc(/C=C/c3ccccc3)cnc2O[C@@H]1CN(C)Cc1cncnc1,x,0,-1,x,x,x,x
COc1ccccc1-c1ccc(/C=N/O)o1,-31,0,-34*,0,-19,x,x
SMILES,ADAM10 inh,FGF22 binding-1,Ecoli rRNA inh,proKLK7 act,ADAM17 inh,FGF22 binding-2,TSA no protein
C[C@@H]1CN([C@H](C)CO)C(=O)c2cc(NC(=O)Cn3cnnn3)ccc2O[C@@H]1CN(C)C,x,0,4,x,x,x,x
O=C(C1CC1)N1C[C@@H]2N[C@H](C1)C2c1ccc(-c2ccccc2F)cc1 (stereo partly specified),x,x,-4,x,x,x,x
COc1ccc(C(=O)N2C[C@H]3[C@@H](c4ccccc42)[C@@H](CO)N3C(=O)c2ccc(F)cc2)cc1,x,1.8*,1,x,x,0.061[42 µM],i
COc1ccc(C(C)=O)cc1CC1(C)C(=O)Nc2ccc(OC(F)(F)F)cc21 (stereo unspecified),-5,0,-50,0,0,x,x
CCNC(=O)C[C@H]1CC[C@@H]2[C@@H](COc3ccc(NC(=O)c4cc(C)on4)cc3C(=O)N2C)O1,x,0,-3,x,x,x,x
COc1ccc(-c2noc(-c3ccccc3C(=O)Nc3cccnc3)n2)cc1,5,x,x,0,-1,x,x
COc1ccc(CCNS(=O)(=O)CCNC(=O)c2ccc3c(c2)OCO3)cc1,3,11*,-1,0,-1,0.08,i
O=C(O)c1ccccc1NS(=O)(=O)c1ccc2ccccc2c1,-13,1.6*,-50,0,-1,-0.049,i
C=CCOc1ccc2c(c1)C(=NO)c1cc(OCC=C)ccc1-2,9,14*,-20,-1,6,-0.1,i
COc1ccc(N2C(=O)C(CC(=O)Nc3ccccc3)N(Cc3ccc4c(c3)OCO4)C2=O)cc1 (stereo unspecified),x,1.4*,-4,x,x,0.043,i
Cc1c(NC(=S)N/N=C/c2ccc(O)cc2)c(=O)n(-c2ccccc2)n1C,-3,x,x,-5,-4,x,x
O=C(NNC(=O)c1ccccc1F)c1ccc(NS(=O)(=O)c2ccc(F)cc2)cc1,-2,1.8*,7,0,-3,0.07,i
